17 molecules from PubChem BioAssay (NCATS) can be followed below.

Experiment [1] in a line: High Content Imaging Cell-Based qHTS for Inhibitors of the mTORC1 Signaling Pathway in MEF (Tsc2-/-, p53-/-) Cells (AID 2666).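 Note: percent of cells scored positive for phospho-rpS6 Ser235/236 immunostaining by imaging.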 The essentials: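 Inhibition of rpS6 phosphorylation is measured by immunofluorescence imaging in empty-vector Tsc2-/-, p53-/- mouse embryonic fibroblasts after 24 hrs compound exposure at 37 degree Celsius. Results are reported as % positive cells per well.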
(In general: In qHTS, concentration-response curves come from the screen itself.)

A short description of experiment [2]: High Content Imaging Cell-Based qHTS for Inhibitors of the mTORC1 Signaling Pathway in MEF Cells (AID 2667).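 Note: Tsc2-/- p53-/- MEFs stably re-expressing wild-type Tsc2 exposed 24 h; series mostly up to about 38 µM.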 The essentials: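 Fixed-cell imaging of phospho-S6 (Ser235/236, Alexa-488) after 24 hrs of compound treatment at 37 degree Celsius. Signal was normalized to Hoechst, and thresholds from the highest and lowest wells split cells into % active versus % non-active.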

Experiment [3] in a line: Cytometry Cell-Based qHTS for Inhibitors of the mTORC1 Signaling Pathway in MEF cells (AID 2668). Note: potency is the fitted concentration of half-maximal effect. The essentials: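 MEFs (Tsc2-/-, p53-/- stably expressing WT Tsc2) treated 24 h at 37 degree Celsius, fixed, stained with Alexa-488 anti-phospho-rpS6 Ser235/236 and propidium iodide; Acumen laser scanning. Reported as % positive cells, phospho-S6 normalized to PI.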
A short description of experiment [4]: Validation screen for small molecules that induce DNA re-replication in MCF 10A normal breast cells (AID 463097). Note: nearly all actives have a fitted effect of over 60% in size. The essentials: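 MCF 10A cells exposed to compound 48 hr at 37 C, 5% CO2, then Hoechst-stained 40 min. Laser-scanning imaging of nuclear DNA content (405 nm ex, 500-530 nm em); re-replication scored as rise in nuclei with elevated fluorescence intensity.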

Experiment [5] concerns the target Ubiquitin carboxyl-terminal hydrolase 2 (Homo sapiens) (UniProt O75604). The experiment is described as follows: qHTS Validation Assay for Inhibitors of Ubiquitin-specific Protease USP2a Using CHOP2 as the Reporter (AID 463106). The essentials: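 Inhibition is expressed relative to NEM as the full-inhibition control, with concentration-response curves classed by fit quality, magnitude and activity. Enzyme (USP2 core, 10nM) meets 25nM Ub-CHOP2 after compound preincubation; readings are taken at 60min.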

Experiment [6] deals with DNA polymerase III PolC-type (Bacillus subtilis (strain 168)) (UniProt P13267). In words: qHTS Validation Assay for the Inhibitors of DNA Replication in Gram-Positive Bacteria (AID 485295).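 Note: PicoGreen fluorescence of double-stranded DNA made on primed circular M13 template; series mostly up to about 57 µM.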 Put shortly:
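Reconstituted B. subtilis Pol III holoenzyme (PolC, beta clamp, SSB, primase) preincubated with compound, then M13Gori single-stranded circular template with dNTPs/NTPs added; room temperature reaction. Stopped with EDTA/PicoGreen; dsDNA fluorescence read, EDTA as full-inhibition control.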

The target of experiment [7] is Tumor susceptibility gene 101 protein (Homo sapiens) (UniProt Q99816). The experiment is described as follows: qHTS Validation Assay for Iinhibitors of HIV-1 Budding by Blocking the Interaction of PTAP/TSG101 (AID 485342; calls by dose curve). Put shortly:
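Tsg101 binding domain (10 uM) with FITC-labeled PTAP peptide (50 nM) in HEPES pH 7.5 buffer, 20 min at r.t. with compounds. Binding measured by fluorescence polarization.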

Experiment [8] is described as follows: qHTS Validation Assay to Find Inhibitors of Chronic Active B-Cell Receptor Signaling (AID 485345; active = well fitted curve in the direction sought with a large enough effect in the main read-out, with a control signal flat, not every such curve was filed as active; note: potency is the fitted concentration of half-maximal effect). Put shortly:
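TMD8 ABC-DLBCL cells with dox-inducible green luciferase–IκBα fusion and red native luciferase; compounds 46 uM–3 nM, 4 h at 37C with doxycycline in 0.5% FBS IMDM. Green/red ratio normalized to basal and 10 uM MG-132.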

Experiment [9] deals with Beta-2 adrenergic receptor (Homo sapiens) (UniProt P07550). The experiment is described as follows: qHTS validation assay of beta-arrestin-biased ligands of beta2-adrenergic receptor (AID 485366). Put shortly:
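Screening used a titration range of up to 46 microM in a beta-arrestin recruitment Tango luciferase assay. Cells in 1% FBS medium were treated 18 hr at 37 degrees C, and luminescence was normalized to %Activity.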

The target in experiment [10] is ATP-dependent 6-phosphofructokinase (Trypanosoma brucei brucei) (UniProt O15648). In words: qHTS Validation Assay to Find Inhibitors of T. brucei phosphofructokinase (AID 485368). The conditions noted are these: outcome: dose series up to 57.5 µM. Put shortly:
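PFK-generated ADP was measured after 45 min at room temperature using ADP-Glo. The reaction contained 0.5 mM F6P and 0.1 mM ATP.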

Records with an inconclusive call do not appear. Activity calls are given as the source filed them. Unless noted, calls come from the whole dose curve; as a rule, active = well fitted curve in the direction sought with a large enough effect; inconclusive = small, poorly fitted or top-dose-only effect, or another doubt; inactive = no such curve, though single readings can be large; an effect the other way counts as inactive or inconclusive.

Chain of ATP-dependent 6-phosphofructokinase (Trypanosoma brucei brucei) (O15648 whole entry, looked up): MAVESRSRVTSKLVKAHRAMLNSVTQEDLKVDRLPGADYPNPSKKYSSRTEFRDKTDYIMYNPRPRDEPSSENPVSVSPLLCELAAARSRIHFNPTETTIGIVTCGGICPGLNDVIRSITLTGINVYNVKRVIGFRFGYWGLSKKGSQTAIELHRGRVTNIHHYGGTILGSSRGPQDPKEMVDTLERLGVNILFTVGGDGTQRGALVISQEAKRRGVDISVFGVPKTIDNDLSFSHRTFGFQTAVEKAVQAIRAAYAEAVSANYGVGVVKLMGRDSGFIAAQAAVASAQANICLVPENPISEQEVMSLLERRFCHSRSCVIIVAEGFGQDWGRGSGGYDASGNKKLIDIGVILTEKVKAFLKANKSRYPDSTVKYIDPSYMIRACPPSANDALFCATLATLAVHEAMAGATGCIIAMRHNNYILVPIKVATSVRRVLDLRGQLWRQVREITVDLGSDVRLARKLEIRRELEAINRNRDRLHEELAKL
Chain of Tumor susceptibility gene 101 protein (Homo sapiens) (Q99816 whole entry, looked up, the tested form may be a part): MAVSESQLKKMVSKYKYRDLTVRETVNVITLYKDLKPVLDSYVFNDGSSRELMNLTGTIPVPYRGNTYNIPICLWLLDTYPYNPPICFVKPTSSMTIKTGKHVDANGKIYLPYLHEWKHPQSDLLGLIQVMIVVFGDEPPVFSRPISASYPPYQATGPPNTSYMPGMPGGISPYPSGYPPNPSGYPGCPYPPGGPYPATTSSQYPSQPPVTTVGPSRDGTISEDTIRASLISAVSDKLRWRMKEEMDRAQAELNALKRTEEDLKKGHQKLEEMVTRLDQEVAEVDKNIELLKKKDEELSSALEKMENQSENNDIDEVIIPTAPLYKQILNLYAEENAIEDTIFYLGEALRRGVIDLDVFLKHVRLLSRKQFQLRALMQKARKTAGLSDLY
Chain of Ubiquitin carboxyl-terminal hydrolase 2 (Homo sapiens) (O75604 whole entry, looked up): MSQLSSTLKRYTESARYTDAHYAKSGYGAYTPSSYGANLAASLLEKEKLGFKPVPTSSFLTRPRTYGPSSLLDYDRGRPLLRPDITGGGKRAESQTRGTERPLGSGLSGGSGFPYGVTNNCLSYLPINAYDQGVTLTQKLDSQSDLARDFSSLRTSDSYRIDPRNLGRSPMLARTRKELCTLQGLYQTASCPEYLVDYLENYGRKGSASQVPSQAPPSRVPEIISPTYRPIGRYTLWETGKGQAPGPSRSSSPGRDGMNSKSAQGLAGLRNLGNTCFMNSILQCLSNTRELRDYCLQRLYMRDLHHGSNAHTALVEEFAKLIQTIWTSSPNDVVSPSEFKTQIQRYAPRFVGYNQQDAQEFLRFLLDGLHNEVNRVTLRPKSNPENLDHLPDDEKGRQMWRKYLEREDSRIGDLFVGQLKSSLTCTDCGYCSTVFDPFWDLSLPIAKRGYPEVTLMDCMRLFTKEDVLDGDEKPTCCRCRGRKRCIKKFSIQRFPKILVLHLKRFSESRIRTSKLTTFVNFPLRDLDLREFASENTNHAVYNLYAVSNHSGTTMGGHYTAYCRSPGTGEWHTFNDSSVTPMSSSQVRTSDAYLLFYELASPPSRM
Chain of Beta-2 adrenergic receptor (Homo sapiens) (P07550 whole entry, looked up): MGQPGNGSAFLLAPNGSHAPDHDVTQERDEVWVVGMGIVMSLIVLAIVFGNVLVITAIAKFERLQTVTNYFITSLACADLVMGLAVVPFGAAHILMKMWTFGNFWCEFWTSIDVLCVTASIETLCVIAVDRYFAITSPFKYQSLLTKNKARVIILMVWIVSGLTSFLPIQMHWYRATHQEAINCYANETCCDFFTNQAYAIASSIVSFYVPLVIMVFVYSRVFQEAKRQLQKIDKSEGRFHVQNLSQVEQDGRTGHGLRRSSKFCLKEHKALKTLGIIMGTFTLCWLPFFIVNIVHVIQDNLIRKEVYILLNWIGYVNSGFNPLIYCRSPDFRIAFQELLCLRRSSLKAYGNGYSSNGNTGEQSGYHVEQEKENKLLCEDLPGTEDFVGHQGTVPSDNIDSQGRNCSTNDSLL
Chain of DNA polymerase III PolC-type (Bacillus subtilis (strain 168)) (P13267 whole entry, looked up): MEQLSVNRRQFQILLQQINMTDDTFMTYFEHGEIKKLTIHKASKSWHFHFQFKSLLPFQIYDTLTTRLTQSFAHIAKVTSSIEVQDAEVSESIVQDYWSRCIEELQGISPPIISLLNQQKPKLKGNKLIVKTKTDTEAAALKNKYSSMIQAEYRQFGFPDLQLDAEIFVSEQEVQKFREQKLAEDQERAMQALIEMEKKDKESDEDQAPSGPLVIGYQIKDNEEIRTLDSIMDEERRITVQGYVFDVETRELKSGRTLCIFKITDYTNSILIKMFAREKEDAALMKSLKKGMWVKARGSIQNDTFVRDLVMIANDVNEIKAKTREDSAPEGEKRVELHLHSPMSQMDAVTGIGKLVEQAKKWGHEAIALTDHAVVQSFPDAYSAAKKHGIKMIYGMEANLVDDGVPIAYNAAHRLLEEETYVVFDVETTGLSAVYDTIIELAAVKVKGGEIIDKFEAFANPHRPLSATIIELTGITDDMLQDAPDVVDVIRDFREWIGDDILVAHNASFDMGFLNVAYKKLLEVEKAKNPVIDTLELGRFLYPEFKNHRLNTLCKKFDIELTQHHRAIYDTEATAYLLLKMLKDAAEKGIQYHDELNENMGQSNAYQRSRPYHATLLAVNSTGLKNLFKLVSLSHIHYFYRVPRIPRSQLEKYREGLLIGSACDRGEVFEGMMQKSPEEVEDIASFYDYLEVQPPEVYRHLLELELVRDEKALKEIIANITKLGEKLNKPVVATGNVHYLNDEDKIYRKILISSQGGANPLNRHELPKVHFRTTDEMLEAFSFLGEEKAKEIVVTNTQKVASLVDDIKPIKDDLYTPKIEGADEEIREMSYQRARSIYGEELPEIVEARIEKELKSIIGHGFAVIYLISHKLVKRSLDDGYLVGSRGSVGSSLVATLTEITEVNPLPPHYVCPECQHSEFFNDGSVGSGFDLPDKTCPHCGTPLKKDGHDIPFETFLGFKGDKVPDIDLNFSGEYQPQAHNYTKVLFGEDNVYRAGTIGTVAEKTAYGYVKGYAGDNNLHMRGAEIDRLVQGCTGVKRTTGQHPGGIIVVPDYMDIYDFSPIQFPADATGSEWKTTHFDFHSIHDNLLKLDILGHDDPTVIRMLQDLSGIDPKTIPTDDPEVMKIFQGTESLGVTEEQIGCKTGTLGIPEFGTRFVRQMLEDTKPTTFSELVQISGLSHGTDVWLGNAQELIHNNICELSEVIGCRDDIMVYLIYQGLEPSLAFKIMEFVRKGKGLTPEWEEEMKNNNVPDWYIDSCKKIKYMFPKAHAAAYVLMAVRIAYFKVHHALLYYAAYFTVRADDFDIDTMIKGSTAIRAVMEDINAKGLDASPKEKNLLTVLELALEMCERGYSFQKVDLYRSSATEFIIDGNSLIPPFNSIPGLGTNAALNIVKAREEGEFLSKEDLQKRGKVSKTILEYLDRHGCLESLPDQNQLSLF

In the case of `COCCOC(=O)C1=C(C)NC(C)=C(C(=O)OC(C)C)C1c1cccc([N+](=O)[O-])c1` (configuration not stated), the Potency entry in experiment [1], in [2], in [3], in [4] and in experiment [6] was “inactive” throughout. The molecule was classed as inactive in experiment [5], in experiment [7], in experiment [9] and in [10]. Also, the Potency in experiment [8] was 9.2 µM (active).
Turning to `C#CCN(C)CCCOc1ccc(Cl)cc1Cl`, the Potency entry in [1], in experiment [2], in experiment [3], in experiment [4] and in experiment [6] was “inactive” in each case. Also, the molecule was called inactive in experiment [5], in experiment [9] and in experiment [10].
For `CO[C@@]1(NC(=O)CSCC#N)C(=O)N2C(C(=O)O)=C(CSc3nnnn3C)CS[C@@H]21`, the Potency result in experiment [1], in [2], in experiment [3], in experiment [4], in experiment [6] and in [8] was “inactive” each time. Besides, the call in experiment [5], in [9] and in experiment [10] was inactive.
As to `CN1C(=O)CC[C@H]1c1cccnc1`, the Potency result in [1], in [2], in [3], in experiment [6] and in experiment [8] was “inactive” in each case. Moreover, the molecule was called inactive in experiment [5], in experiment [7], in experiment [9] and in experiment [10].
Consider `CC(=O)Oc1cc(C(C)C)c(OCCN(C)C)cc1C`, for which the Potency result in experiment [1], in experiment [2], in experiment [3], in [4], in experiment [6] and in experiment [8] was “inactive” in each case. Moreover, the result in [5], in experiment [9] and in experiment [10] was inactive.
Consider `CCc1c(C)[nH]c2c1C(=O)C(CN1CCOCC1)CC2` (configuration not stated), for which the Potency result in experiment [1], in experiment [2], in [3], in experiment [4], in [6] and in experiment [8] was “inactive” throughout. The result in experiment [5], in [9] and in experiment [10] was inactive.
Turning to `COc1ccc(CN(CCN(C)C)c2ccccn2)cc1`, the Potency result in experiment [1], in experiment [2], in experiment [3], in [4], in [6] and in experiment [8] was “inactive” throughout. For the same molecule, the molecule was called inactive in experiment [5], in experiment [9] and in experiment [10].
As for `CCOC(=O)C1=C(C)NC(C)=C(C(=O)OC)C1c1cccc([N+](=O)[O-])c1` (configuration not stated), the Potency result in experiment [1] and in experiment [6] was “inactive” each time. Also, the molecule was classed as inactive in [5], in experiment [7] and in experiment [9]. Moreover, the Potency in experiment [8] was 9.2 µM (active).
Regarding `C(=C\c1ccccc1)/CN1CCN(C(c2ccccc2)c2ccccc2)CC1`, the Potency result in [1], in experiment [2], in [3], in experiment [6] and in [8] was “inactive” each time. Moreover, the outcome in [5] and in experiment [9] was inactive.
Regarding `Cc1nc2sccn2c(=O)c1CCN1CCC(=C(c2ccc(F)cc2)c2ccc(F)cc2)CC1`, in experiment [1], the Potency entry is “inactive”. The Potency in [3] is 11.7 µM (active). Also, the molecule was classed as inactive in experiment [5], in experiment [7] and in experiment [9].
Regarding `C[N+](C)(C)CCOC(=O)CCC(=O)OCC[N+](C)(C)C`, the Potency entry in experiment [2], in experiment [3], in [4], in experiment [6] and in experiment [8] was “inactive” throughout. The result in experiment [5], in experiment [7], in experiment [9] and in experiment [10] was inactive.
`CCc1cccc(N(C)C(N)=Nc2cccc3ccccc23)c1`: the Potency result in [1], in experiment [4] and in experiment [6] was “inactive” each time. Further, the call in [5], in experiment [7] and in experiment [9] was inactive.
Turning to `O=C(O)CCCCCCCC(=O)O`, the Potency result in [2], in experiment [3], in [4], in experiment [6] and in [8] was “inactive” throughout. Also, the call in experiment [5], in experiment [7] and in [9] was inactive.
For the molecule `COc1ccc2c(c1OC)C(=O)O[C@@H]2[C@H]1c2c(cc3c(c2OC)OCO3)CCN1C`, the Potency result in experiment [1], in experiment [2], in [3], in [6] and in experiment [8] was “inactive” each time. Besides, the outcome in experiment [5], in experiment [7], in experiment [9] and in experiment [10] was inactive.
For the molecule `O=c1[nH]c(=O)n([C@H]2C[C@H](O)[C@@H](CO)O2)cc1Br`, the Potency entry in [1], in experiment [2], in [4], in [6] and in experiment [8] was “inactive” in each case. For the same molecule, the molecule was called inactive in [5], in experiment [7], in experiment [9] and in experiment [10].
As to `CCn1nc(C(=O)O)c(=O)c2cc3c(cc21)OCO3`, the Potency result in [2], in experiment [3], in [4], in experiment [6] and in experiment [8] was “inactive” each time. In addition, the call in experiment [5], in experiment [7] and in experiment [9] was inactive.
Turning to `COC(=O)C1=C(C)NC(C)=C(C(=O)OC(C)(C)CN(C)CCC(c2ccccc2)c2ccccc2)C1c1cccc([N+](=O)[O-])c1` (configuration not stated), the Potency entry in experiment [1], in experiment [6] and in experiment [8] was “inactive” throughout. Moreover, the molecule was called inactive in experiment [5], in experiment [7], in [9] and in [10].
